The source of these data is PubChem BioAssay (NCI).

About 83,000 compounds went through this panel and 20% of them were active in at least one assay; those are over-represented in the sample as a whole.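 For each line, cells grew in 96-well plates with the test compound present at a single concentration for 48 hours.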 Unmarked numbers belong to inactive results. The source made the active and inactive calls. The calls were made as follows: active = growth percent below 10; inactive = the rest.

The assay relates to MDA-MB-468 breast. Put plainly: NCI-60 one-dose screen, 48 h (100 = growth as untreated, 0 = no growth, -100 = all killed). The conditions noted are these: 10 µM unless noted.
In the case of `Cc1c(O)cnc2nn(-c3ccccc3)c(=N)n12`, the growth was 108%.
Consider `CCCCCCNC(=O)Oc1ccc(/C(=C(/CC)Cc2ccccc2)c2ccc(OCCCN(C)C)cc2)cc1`, for which the growth was 89.5%.
With `O=C(NCCNc1nccc(-c2c(-c3cccc(O)c3)nc3sccn23)n1)Nc1cc(C(F)(F)F)cc(C(F)(F)F)c1`, the growth was 57.8%.
Take `COc1ccc(/C=N/NC(=O)c2cnn3c2NC(c2ccccc2)C3)cc1OC` (configuration not stated): the growth is 34.8%.
Then `Cc1ccc(S(=O)(=O)Oc2ccc([N+](=O)[O-])cc2[N+](=O)[O-])cc1`, with 107%.
Take `O=C(c1ccccc1)c1ccco1`: the growth is 118%.
Consider `Nc1nc(-c2cccc([N+](=O)[O-])c2)c(N=Nc2cccc([N+](=O)[O-])c2)s1`, for which the growth is 62%.
Turning to `Cc1csc(NC(c2ccccc2)c2c(C)nc3ccccn23)n1` (configuration not stated), the growth was 100%.
As for `CCCCCCCCN(CCO)CCCCCCCC`, the growth is 98.7%.
As for `c1coc(-c2c3ccc(=[N+]4CCCCC4)cc-3oc3cc(N4CCCCC4)ccc23)c1`, the growth is -88.6% (active).
Regarding `COc1ccc(Cn2cc3c(c2-c2cc(OC)c(OC)c(OC)c2)CCc2cnoc2-3)cc1N`, the growth was -10.1% (active).
With `CC12CCC3C(CCC4CC(=O)/C(=C\O)CC43C)C1CCC(=O)O2` (configuration not stated), the growth is 108%.
Turning to `NCCCNc1nc2ccccc2c2c(=O)c3cc(C(F)(F)F)ccc3sc12`, the growth was -49.1% (active).
On to `O=C(/C=C/c1c(-c2ccccc2)[nH]c2ccccc12)S(=O)(=O)c1ccccc1`, for which the growth was 18.7%.
The result for `CC1(C)N=C(N)N=C(N)N1c1cccc(/C=C/C=C/c2cccc([N+](=O)[O-])c2)c1` reads 16.2%; that for `N#Cc1c(-c2ccc(Cl)cc2)nc(NN=Cc2cccc(O)c2)nc1N1CCOCC1`, 87.4%.
On to `O=c1[nH]c(=O)n(C2C[C@H](O)[C@@H](CO)O2)cc1C(F)(F)F` (some centres not stated), for which the growth is 117%.
The result for `C=C1C(=O)O[C@H]2[C@H]1CC/C(COC(=O)NCc1ccc(Cn3c(=O)sn(CCCC)c3=O)cc1)=C\CC[C@@]1(C)O[C@@H]21` reads 12.2%; that for `COc1ccc(-c2nn(-c3cccc(Cl)c3)cc2-c2cc(-c3ccccc3)[nH]c(=O)c2C#N)cc1`, 16.4%; that for `C[C@H]1[C@H](C)CC[C@]2(COC(=O)CCC(=O)O)CC[C@]3(C)C(=CC[C@@H]4[C@@]5(C)CCCNC(C)(C)[C@@H]5CC[C@]43C)[C@H]12`, 69% [100 µM].
Then `CNC1=CC(=O)c2c(C(=O)OC)c(C)[n+]([O-])c(C)c2C1=O`, with 34.7%; and `O=C1CSC(c2cn(-c3ccccc3)nc2-c2ccc(Cl)cc2)N1c1ccccc1` (configuration not stated), with 104%.
For `COc1cc(C(=O)c2cnc(-c3ccc4cc[nH]c4c3)[nH]2)cc(OC)c1OC`, the growth is -23.2% (active).
For the compound `CCCCCCNCc1cc(C(C)(C)C)cc(CNCCCCCC)c1O`, the growth is -89.8% (active).
For `CCOC(=O)c1cnc2c(C)cccc2c1Nc1ccc(C(C)=O)cc1`, the growth was -71.2% (active).
The result for `CC(C)(C)c1cc(O)c(O)c(C(C)(C)C)c1` reads 40.4%; that for `COc1ccc(-n2c(SCc3cc(OC)c(OC)c(OC)c3)nc3ccc(C)cc3c2=O)cc1`, 46.8%.
